Test results reported in PubChem BioAssay AID2315 (National Center for Advancing Translational Sciences (NCATS), 2010).
The whole screen tested about 290,000 compounds, of which about 27,000 (9.3%) were called active. Rule as the data show it: active = inhibition mostly above about 28% (no sharp cut-off); inactive = mostly below about 43%. The sample as a whole holds a higher share of actives than the screen did.

Assay: A qHTS for Small Molecule Inhibitors of Shiga Toxin; also: 0% is about no effect
Settings: Vero cells, Shiga toxin protein synthesis inhibition reporter; at 38.7 µM, active compounds read high
In the case of `O=C1Nc2cc(C(=O)N3CCN(c4ccc(F)cc4)CC3)ccc2NC1CSCc1cccc(F)c1` (stereo not given), the inhibition is reported as -13.8% (inactive). With `Oc1cccc2ccc(/C=C/c3ccc(Br)s3)nc12` the inhibition was 112% (active). With `COc1ccc(C(C)NC(=S)NC2CCCCC2)cc1OC` (stereo not given) the inhibition was -35.1% (inactive). With `Cc1ccc(CC2CC(=O)N(c3cc(C)ccc3C)C2=O)cc1` (stereo not given) the inhibition was -11.4% (inactive). For `CC1CCN(CC(=O)c2c[nH]c3ccccc23)CC1`, the inhibition was 15.1% (inactive). With `COc1ccc(Nc2ncnc3sc(-c4ccccc4)cc23)c(OC)c1` the inhibition was 4.65% (inactive). For `O=C(NCc1ccccn1)c1cc(Br)ccc1Cl`, the inhibition was 29.6% (inactive). For `CC(CCc1ccccc1)NC(=O)c1ccc(Br)o1` (stereo not given), the inhibition was 0.792% (inactive). For `CCOC(=O)CSc1nnc(CNc2nc(-c3ccccc3)cs2)n1C`, the inhibition was 9.53% (inactive). In the case of `Cc1cc(C)n(CCC(=O)N2CCN(S(=O)(=O)c3ccc(C)c(C)c3)CC2)n1`, the inhibition is reported as -6.68% (inactive). With `O=C(Nc1nc2c(F)cc(F)cc2s1)C1COc2ccccc2O1` (stereo not given) the inhibition was 71.8% (active). For `CS(=O)(=O)N(CC(=O)N1CCOCC1)c1cccc(Cl)c1Cl`, the inhibition was 1.97% (inactive). In the case of `Cc1cc(NC(=O)c2ccc(F)cc2)ccc1NC(=O)c1ccco1`, the inhibition is reported as 39.7% (inactive). With `COc1cc(OC)c(S(=O)(=O)Nc2ccccc2C(=O)O)cc1S(=O)(=O)Nc1ccccc1C(=O)O` the inhibition was 7.19% (inactive). For `CCc1ccc(Oc2coc3cc(OC(=O)c4cc5ccccc5oc4=O)ccc3c2=O)cc1`, the inhibition was 22.7% (inactive). With `CC(C)=CCCC1(C)C=Cc2c(ccc3c2[nH]c2cc(O)c(C)cc23)O1` (stereo not given) the inhibition was 23.1% (inactive). With `Cc1cc(=O)[nH]c(N/N=C/c2c(C)nn(-c3ccccc3Cl)c2Cl)n1` the inhibition was 47% (inactive). For `NC(=O)C1CCCN(CC(=O)N2CCN(c3ccccc3)CC2)C1` (stereo not given), the inhibition was -5.2% (inactive). For `COc1ccc2c(c1OC)C(=O)OC2Nc1nc(-c2ccccc2)cs1` (stereo not given), the inhibition was 36.9% (active). In the case of `CC(=O)Oc1ccccc1C1=NN(C(C)=O)C(c2ccccc2)C1` (stereo not given), the inhibition is reported as 18.4% (inactive). In the case of `O=[N+]([O-])c1cc(C(F)(F)F)ccc1NN=C1CCCC1`, the inhibition is reported as 9.47% (inactive). For `CC(C)(C)c1cc[n+](-c2[nH]c(=O)sc2/C=N/N=C(\[O-])c2ccccc2)cc1`, the inhibition was 25.8% (inactive). In the case of `O=C(Nn1cnc2ccccc2c1=O)c1ccc(F)cc1Cl`, the inhibition is reported as 71.8% (active). With `O=C(c1cc(COc2ccc(F)c(F)c2)on1)N1CCOCC1` the inhibition was 90.7% (active). For `COc1cccc(C(=O)Nc2ccc(N3CCCC3)cc2)c1`, the inhibition was 47.9% (active). With `CN(C)c1nnnn1-c1ccc(Cl)cc1` the inhibition was 32.8% (inactive). For `O=C(NC(=S)Nc1ccccc1C(=O)O)c1ccc(-c2ccc(Br)cc2)o1`, the inhibition was 125% (active). In the case of `O=C(N/N=C1\CCSC1)c1cc(Cl)ccc1O`, the inhibition is reported as 35.8% (active). For `CCOc1ccc(-c2noc(CCC(=O)NC3CCCC3)n2)cc1OC`, the inhibition was -7.65% (inactive). With `Cc1nc2ccccc2cc1OCc1ccc(F)cc1` the inhibition was 29.8% (active). For `CC(C)CC(CC(C)C)=NNC(=O)c1ccc(CSc2nncn2C)cc1`, the inhibition was 16% (inactive). For `Cc1ccc(-c2noc(CN3CCN(Cc4ccccc4)CC3)n2)cc1`, the inhibition was 41.3% (inactive). For `O=C(N/N=C/c1ccccn1)c1ccc(S(=O)(=O)N2CCCCCC2)cc1`, the inhibition was 184% (active). In the case of `FC(F)(F)c1nnc2ccc(N3CCN(c4ccccc4)CC3)nn12`, the inhibition is reported as -8.76% (inactive). In the case of `Nc1nc(-c2ccccc2)cc(-c2ccccc2)n1`, the inhibition is reported as 30.7% (active). With `O=C(CCc1c[nH]c2ccccc12)NCCOc1ccccc1` the inhibition was 44.8% (inactive). In the case of `O=S(O)S(=O)(=O)O`, the inhibition is reported as 6.15% (inactive). In the case of `Cc1ccc(C(=O)NCCNC(=O)c2ccccc2)cc1`, the inhibition is reported as -8.28% (inactive). In the case of `Cc1cccc(NS(=O)(=O)c2ccc(-c3cnc(C4CC4)o3)cc2)c1`, the inhibition is reported as 14.4% (inactive). In the case of `CCCc1nc2ccccc2c(=O)n1NC(=O)c1c(O)c2ccccc2[nH]c1=O`, the inhibition is reported as 110% (active). In the case of `COc1ccc(OC)c(CCNC(=O)c2nn(C)c3c2CS(=O)(=O)c2ccccc2-3)c1`, the inhibition is reported as -4.81% (inactive). For `O=C(c1ccco1)N1CCN(C(=S)Nc2cc(F)cc(F)c2)CC1`, the inhibition was 35.8% (inactive). With `CN(Cc1c(F)cccc1Cl)S(=O)(=O)c1cccs1` the inhibition was 20.7% (inactive). With `CCS(=O)(=O)n1nc(-c2ccccc2)nc1SCc1ccccc1` the inhibition was 115% (active). With `CC(NC(=O)Nc1cccc([N+](=O)[O-])c1)c1ccc2c(c1)OCO2` (stereo not given) the inhibition was 6.02% (inactive). In the case of `CSc1nnc2ccc(-c3ccc(C)cc3)nn12`, the inhibition is reported as 5.52% (inactive). With `O=C(CN1C(=O)/C(=C/c2ccccc2F)Sc2ccccc21)NCc1cccnc1` the inhibition was 13.6% (inactive). With `N#CCC(=O)NC1CCC(CC2CCC(NC(=O)CC#N)CC2)CC1` (stereo not given) the inhibition was -8.84% (inactive). In the case of `COc1ccc(-c2cc(=O)oc3cc(OC(C)C(=O)NCC4CCC(C(=O)O)CC4)ccc23)cc1` (stereo not given), the inhibition is reported as -4.72% (inactive). With `COC(=O)C1[C@H]2SC(C)(C)C(C(=O)OC)N2C(=O)N1Cc1nc2ccccc2s1` (stereo not given in full) the inhibition was 5.52% (inactive). For `Cc1ccccc1OCC(=O)Nc1nc(C)c(C(=O)N(C)C)s1`, the inhibition was 13.1% (inactive). For `CC1CCCN(CCCNC(=O)CN2C(=O)COc3ccc(S(=O)(=O)N4CCOCC4)cc32)C1` (stereo not given), the inhibition was -5.12% (inactive). With `CSc1ccc(S(=O)(=O)N2CCC(C(=O)NCc3ccncc3)CC2)cc1` the inhibition was -6.82% (inactive). In the case of `Cc1ccc(C(=O)/C=C/c2c(C)nn(-c3ccccc3)c2Cl)cc1`, the inhibition is reported as 45.2% (active). With `CCOC(=O)c1ccc(NC(=O)Cc2cccs2)cc1` the inhibition was 49.2% (active). In the case of `O=C(c1ccc(C(F)(F)F)cc1)C1CCCN(C(=O)c2csnn2)C1` (stereo not given), the inhibition is reported as -1.35% (inactive). In the case of `Cc1cccc(N2Cc3ccccc3C2=NC(=O)c2ccc(Cl)nc2)c1`, the inhibition is reported as 0% (active). With `O=C(c1cccc(S(=O)(=O)Nc2ccccc2Cl)c1)N1CCN(C(=O)c2ccco2)CC1` the inhibition was 10.9% (inactive). For `O=C(Nc1cccc(NC(=O)c2cccc(F)c2)c1)c1ccccc1`, the inhibition was 21.2% (inactive). For `O=C(c1cnn(-c2ccc(Cl)cc2)c1)c1ccccc1O`, the inhibition was 59.4% (active). For `Oc1ccc(-c2nncn2-c2ccccc2)cc1`, the inhibition was -7.57% (inactive). In the case of `Oc1c(Br)cccc1/C=N/Nc1c(F)c(F)c(F)c(F)c1F`, the inhibition is reported as 16% (inactive). For `c1ccc(-c2cnc(CN3CCN(c4ccccc4)CC3)o2)cc1`, the inhibition was -3.91% (inactive). In the case of `O=C(Nc1ccccc1)c1cc2ccccc2[nH]1`, the inhibition is reported as 116% (active). For `CCOc1ccc(C(C(=O)NCCOC)N(CCOC)C(=O)CCC(=O)Nc2ccccn2)cc1` (stereo not given), the inhibition was -13.1% (inactive). With `O=S(=O)(Nc1ccccc1Br)c1cccs1` the inhibition was 6.38% (inactive). For `Cc1cccc(CSc2ccc(-c3cccs3)nn2)c1`, the inhibition was 36.9% (active). With `Cc1cc(=O)oc2c3c(cc(OCC(=O)NCCC(=O)N[C@@H](C)C(=O)O)c12)OC(C)(C)CC3` the inhibition was -4.24% (inactive). For `COc1ccccc1CNS(=O)(=O)c1ccc(C)cc1`, the inhibition was 11.5% (inactive). For `Cc1cccc(NC(=O)c2cccnc2Cl)n1`, the inhibition was 21.6% (inactive). With `CC(C)/C=N/NC(=O)c1cc(Br)ccc1O` the inhibition was 30.6% (inactive). In the case of `CCc1nc2sc(C(=O)O)c(N)c2c2c1CCCC2`, the inhibition is reported as -12.9% (inactive). With `C/C(=C\C(=O)c1cccnc1)Nc1ccc(C)c(C)c1` the inhibition was 43.6% (inactive). In the case of `COc1cc(C(=O)NCc2cc3cc(Cl)ccc3n2C)cc(OC)c1OC`, the inhibition is reported as -6.37% (inactive). In the case of `C=CCOC(=O)C1=C(C)NC(C)=C(C(=O)OCC=C)C1c1cccs1`, the inhibition is reported as 86.3% (active). In the case of `CCN(CC)S(=O)(=O)c1ccc(N2CCOCC2)c(NC(=O)C2COc3ccccc3O2)c1` (stereo not given), the inhibition is reported as 4.87% (inactive). With `CCC(C)[C@H](NC(=O)N1c2ccccc2NC(=O)[C@@H]1C(C)C)C(=O)N[C@@H](Cc1ccccc1)C(=O)O` (stereo not given in full) the inhibition was -1.75% (inactive). With `O=C(O)c1ccc(COCC(F)(F)F)cc1` the inhibition was 8.49% (inactive). With `Cc1ccsc1C(=O)N/N=C/c1ccc([N+](=O)[O-])cc1` the inhibition was 64% (active). With `COC(=O)c1cccc(C(=O)N2CCCC(Nc3ccc4c(c3)OCCO4)C2)c1` (stereo not given) the inhibition was 2.25% (inactive). For `O=C(CCNC(=O)C1CCN(S(=O)(=O)c2ccccc2)CC1)NC1CC1`, the inhibition was -1.38% (inactive). For `O=C(NC1CCCC1)C1CCN(C(=O)Nc2cccc(Cl)c2)CC1`, the inhibition was -5.04% (inactive). In the case of `N#CCSc1nc(-c2ccccc2)nc2ccc(F)cc12`, the inhibition is reported as 4.25% (inactive). With `N#Cc1c(-c2ccccc2)c(-c2ccccc2)n[nH]c1=O` the inhibition was -6.49% (inactive). With `Cc1cccc(OCC(=O)Nc2ccc(C(=O)O)cc2NC(=O)COc2cccc(C)c2)c1` the inhibition was -5.8% (inactive). With `Cc1ccc(S(=O)(=O)NCC2CCC(C(=O)N3CCOCC3)CC2)cc1` (stereo not given) the inhibition was -3.33% (inactive). With `COC(=O)C1CCCCN1C(=O)c1ccc(OC2CCN(C(C)=O)CC2)c(OC)c1` (stereo not given) the inhibition was 20.4% (inactive). For `COCCNC(=O)CN(Cc1ccco1)C(=O)CCC(=O)Nc1nccs1`, the inhibition was -8.05% (inactive). For `Cc1ccc(C(=O)Nc2nnc(C3=COCCO3)o2)cc1C`, the inhibition was 12.4% (inactive). In the case of `COc1ccc(/C=C(/CC(=O)Nc2ccc(C)cc2)c2nc3ccccc3s2)cc1`, the inhibition is reported as 19.4% (inactive). In the case of `CC(=O)c1ccc2c(c1)c1ccccc1n2CC(C)C`, the inhibition is reported as -9.15% (inactive). For `COc1cccc(CNS(=O)(=O)c2ccc3c(c2)CC(C)N3C(=O)C2CCC2)c1` (stereo not given), the inhibition was -3.12% (inactive). For `CCCCCCN=C(CC)c1c(O)n(CCCC)c(=O)[nH]c1=O`, the inhibition was -8.53% (inactive). In the case of `O=C1c2ccccc2C(=O)N1c1cccc2ccccc12`, the inhibition is reported as 25.6% (inactive). With `COC(=O)c1ccc(CN2CCCC(C(=O)Nc3cccc(-n4cnnn4)c3)C2)cc1` (stereo not given) the inhibition was -11.4% (inactive).
